Screening results (PubChem BioAssay)
Most compounds without a hit are left out; they make up all but 2.4% or so of the library.
CHRM1 agonist = human M1 muscarinic receptor agonism | AID 588814 | actives 0.33% (n = 360,000) | P11229 | activation, % at 3 µM | CHO-K1 hM1, Fluo-8 calcium fluorescence, agonist mode; 0% DMSO, 100% acetylcholine EC100;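 active means activation above the run's mean compound activation plus 3 SD, cut at about 16% in these data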;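 further: peak over basal fluorescence ratio within a 140 s kinetic read after compound addition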
Target sequence (P11229 whole entry, looked up): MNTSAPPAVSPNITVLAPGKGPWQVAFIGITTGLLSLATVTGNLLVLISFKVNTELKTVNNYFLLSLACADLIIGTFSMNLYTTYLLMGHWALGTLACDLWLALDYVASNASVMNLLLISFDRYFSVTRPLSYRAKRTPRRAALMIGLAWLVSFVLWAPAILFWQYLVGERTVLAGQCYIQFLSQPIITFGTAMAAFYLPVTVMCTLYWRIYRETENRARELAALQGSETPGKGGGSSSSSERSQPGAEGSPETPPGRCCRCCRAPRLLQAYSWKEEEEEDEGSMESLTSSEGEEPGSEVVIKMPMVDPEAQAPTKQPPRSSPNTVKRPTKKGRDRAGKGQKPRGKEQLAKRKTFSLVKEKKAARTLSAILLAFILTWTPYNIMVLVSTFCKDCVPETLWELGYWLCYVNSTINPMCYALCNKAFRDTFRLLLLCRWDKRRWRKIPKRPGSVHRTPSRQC
M1 PAM parental = counter-screen for M1 PAMs: effect in parental CHO-K1 cells; ATP EC20, Fluo-8 calcium fluorescence; 0% at ATP EC20, 100% at ATP max; activation, % at 3 µM; actives 0.02% (n = 360,000); AID 602247;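 active means activation above the run cutoff, the mean activation of all test compounds plus 3 SD, cut at about 40% in these data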;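 further: peak over basal fluorescence ratio in a 140 s read after ATP addition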
M1 antag = antagonists of human M1 muscarinic receptor; P11229; CHO-K1 hM1, Fluo-8 calcium fluorescence, ACh EC80 antagonist; inhibition, % at 3 µM; actives 1.3% (n = 360,000);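 active means percent inhibition above its own plate's cutoff, namely the mean of that plate's compound wells plus 3 SD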;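 further: peak over basal fluorescence ratio during 140 s after agonist addition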
CHRM1 PAM = potentiates human M1 receptor response to acetylcholine; CHO-K1 hM1, Fluo-8 calcium fluorescence, ACh EC20; 0% = ACh EC20, 100% = maximal ACh; activation, % at 3 µM; actives 0.088% (n = 360,000); in the data active means activation above about 19%, passing the limit was not always enough
CHO-K1 Ca antag = counter-screen for M1 antagonists: effect in parental CHO-K1 cells | ATP-induced calcium, Fluo-8 fluorescence | inhibition, % at 3 µM | actives 0.6% (n = 360,000);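 active means inhibition above a per-plate cutoff, the plate's mean sample inhibition plus 3 SD, cut at about 24% in these data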
CHO-K1 Ca ag = counter-screen for M1 agonists: effect in parental CHO-K1 cells; Fluo-8 calcium fluorescence; scaled to maximal ATP response, vehicle zero; activation, % at 3 µM; actives 0.48% (n = 360,000); AID 602248; in the data active means activation above about 15%;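 further: untransfected CHO-K1 host cells lacking M1 receptor as counterscreen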
Numbers stand for hits; – = inactive; · = no result shown.

SMILES	CHRM1 agonist	M1 PAM parental	M1 antag	CHRM1 PAM	CHO-K1 Ca antag	CHO-K1 Ca ag
COc1cc(/C=N/N=C2/NC(=O)C(Cc3ccccc3)S2)ccc1O (stereo not drawn)	–	–	–	–	–	24
COc1cccc(NC(=S)NC(=O)Cc2ccc(Cl)cc2)c1	37	–	–	–	–	23
CC(C)CN1C(=O)c2ccc(C(=O)Nc3ccccc3C(=O)O)cc2C1=O	–	–	–	–	–	–
CCN1CCN(c2ccc(NC(=O)COc3ccccc3Cl)cc2)CC1	–	–	31.7	–	–	–
COc1ccc(NC(=O)c2ccccc2OCc2ccc(F)cc2)c(OC)c1	–	42.8	–	–	–	–
Cc1cc(C)c(-c2csc(NC(=O)c3cc([N+](=O)[O-])ccc3N3CCOCC3)n2)c(C)c1	–	–	59	–	–	–
COCOc1ccc(/C=C/C(=O)c2c(O)cc(OCOC)cc2OCOC)cc1	–	–	–	–	–	–
COc1ccccc1C(=O)NCCC(=O)N1CC=C(c2ccccc2)CC1	–	–	–	–	–	–
CCCCCOc1ccc(Br)cc1/C(C)=N/NC1=NCCN1	–	–	–	–	–	–
COCc1cc(C)nc(SCC(=O)Nc2ccccc2N2CCOCC2)c1C#N	–	–	–	–	–	–
O=[N+]([O-])c1ccccc1S(=O)(=O)N1CCN(S(=O)(=O)c2ccc3c(c2)OCCO3)CC1	–	–	–	–	–	–
COc1ccc(NC(=O)COC(=O)CNC(=O)C2CCCCC2)cc1OC	–	–	–	–	–	–
COc1ccc(NS(=O)(=O)N2CCCCC2)cc1	–	–	–	–	–	–
CC1Cc2cc(-c3csc(NC(=O)Cc4cccs4)n3)ccc2N1S(C)(=O)=O (stereo not drawn)	–	–	26.3	–	–	–
CCn1c(=O)c(C(=O)NNC(=O)c2cccc(Cl)c2)c(O)c2ccccc21	21	–	–	–	–	22
CCc1cc(C(=O)Cc2ccccn2)c(O)cc1O	–	–	–	–	–	–
CC(C)(C)NCC(O)(c1ccc(Cl)cc1)c1ccc(Cl)cc1	–	–	–	–	–	–
O=c1[nH][nH]c2cc([N+](=O)[O-])ccc12	–	–	–	–	–	–
CCN(CC)C(CNS(=O)(=O)c1ccc(Cl)cc1)c1ccccc1 (stereo not drawn)	–	–	–	–	–	–
CCOc1ccc(N2CC(O)=C(c3nc4ccccc4c(=O)[nH]3)C2=N)cc1	–	–	–	–	–	–
COc1ccc(C(=O)Nc2nnc(CCc3ccccc3)s2)c(OC)c1	–	–	–	–	35	–
O=C(NC(Nc1nc2ccc([N+](=O)[O-])cc2s1)(C(F)(F)F)C(F)(F)F)c1cccnc1	–	–	–	–	24	–
COC(=O)c1ccc(CN2CCC(CO)(Cc3cccc(OC)c3)CC2)cc1	–	–	75	–	–	–
N#CC1=C(N)Oc2cc(N)ccc2C1c1cccc(F)c1 (stereo not drawn)	–	–	–	–	–	–
COC(C#CCCN(C)C)(c1ccccc1)c1ccccc1	–	–	99	–	–	–
SMILES	CHRM1 agonist	M1 PAM parental	M1 antag	CHRM1 PAM	CHO-K1 Ca antag	CHO-K1 Ca ag
COC(=O)C1=NNC2(C)C(=O)N(c3ccc(C)cc3)C(=O)C12 (stereo not drawn)	–	–	–	–	–	–
CCCCNC(=O)N1CCN(C/C=C/c2ccccc2)CC1	–	–	–	–	–	–
CCCc1c(O)nc(SCCN(CCC)CCC)[nH]c1=O	–	–	–	–	27.0	–
CCN(CC)CCN1C(=O)C(=O)/C(=C(/O)c2c(C)[nH]c(C(=O)OC)c2C)C1c1ccccc1OC (stereo not drawn)	–	–	–	–	31	–
CC(C)Oc1cc(F)ccc1-c1cc(C(=O)Nc2cccc(C(F)(F)F)c2)[nH]n1	–	–	35.4	–	–	–
COCc1ccc(-c2c(-c3cc(OC)cc(OC)c3)oc(=O)c3cc(OC)c(OC)cc23)cc1	–	–	–	–	–	–
CCCCOc1cccc(C(=O)Nc2ccc(N3CCN(CC)CC3)cc2)c1	–	–	75	–	–	–
Oc1ccccc1-c1nnc(COc2ccc(Cl)cc2Cl)o1	–	–	–	–	43.7	–
CC(OC(=O)/C=C/c1ccco1)C(=O)NC1CCCCC1C (stereo not drawn)	–	–	–	–	–	–
